PI4K2A block: blocks human PI4K2A kinase activity; Q9BTU6; purified PI4K2A, ADP-Glo luminescence, 1 h; active compounds read low; activity change, negative = inhibition, % at 76.9 µM; actives 0.13% (n = 420,000); AID 1346378; in the data active means activity change below about -50%; inconclusive means mostly about -30% to -49%;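 further: -100% = wells without enzyme as full effect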
Target sequence (Q9BTU6 whole entry, looked up): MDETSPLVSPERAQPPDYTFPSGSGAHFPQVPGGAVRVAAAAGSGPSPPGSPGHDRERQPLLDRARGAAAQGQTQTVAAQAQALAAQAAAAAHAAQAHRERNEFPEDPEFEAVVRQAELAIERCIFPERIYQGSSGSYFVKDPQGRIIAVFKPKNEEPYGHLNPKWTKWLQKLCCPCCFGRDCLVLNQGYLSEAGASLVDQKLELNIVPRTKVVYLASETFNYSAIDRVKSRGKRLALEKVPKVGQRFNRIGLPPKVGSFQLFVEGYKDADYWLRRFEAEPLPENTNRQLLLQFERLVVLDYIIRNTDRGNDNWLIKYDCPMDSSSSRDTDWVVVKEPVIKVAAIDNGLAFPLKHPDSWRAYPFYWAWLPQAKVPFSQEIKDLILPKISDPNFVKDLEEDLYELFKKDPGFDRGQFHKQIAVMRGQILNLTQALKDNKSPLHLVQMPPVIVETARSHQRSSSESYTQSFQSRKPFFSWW
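PI4K2A activity was measured by ADP-Glo luminescence: enzyme (4 ug/mL stock) and phosphatidylinositol (1.2 mM stock) in Tris pH 7.5/MgCl2/EGTA/Triton X-100 buffer were reacted with ATP (300 microM stock) for one hour at ambient temperature.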
A549 tox: counter-screen for Nrf2 inhibitors: cytotoxicity in A549 cells | Potency, µM (titrated, usually from 46 µM), without a hit: top-dose activity change, negative = cytotoxicity, most hits filed as inhibitors | actives 0.16% (n = 390,000) | A549 ARE-Fluc cells, CellTiter-Fluor viability, 18-24 h | AID 504648; further: potency means the concentration at half of the fitted maximal effect
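A549 ARE-Fluc cells in 5% FBS OPTI-MEM, 5000 cells/well, rested 2 h then exposed to compounds in concentration-response for 18-24 h at 37 °C. Viability by CellTiter-Fluor fluorescence (Ex 405/Em 525) after 30 min; luciferase luminescence (BugLite, 15 min, RT) read afterwards.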
Nrf2 inh: inhibitors of Nrf2 signaling | Potency, µM (doses to about 46 µM), for inactives: at the top dose activity change, negative = inhibition, hits mostly inhibitors | actives 2.1% (n = 360,000) | A549 ARE-Fluc reporter, luciferase luminescence, 18-24 h; further: potency means the concentration at half of the fitted maximal effect; nearly all actives have a fitted effect of over 60% in size
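Two sequential reads on A549 ARE_Fluc cells exposed to compound for 18-24 h: a CellTiter-Fluor fluorescence read for viability, then a luciferase luminescence read for Nrf2/ARE activity.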
KB-V1 MDR tox: KB-V1 MDR subline cytotoxicity. KB-V1 MDR cells viability, CellTiter-Glo, 72 h. Potency, µM (titrated, usually from 46.1 µM), most hits filed as cytotoxic. actives 3.4% (n = 400,000); further: potency means the concentration at half of the fitted maximal effect; nearly all actives have a fitted effect of over 60% in size
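KB-V1 MDR subline cells in DMEM (phenol-red free, 10% FBS) exposed to compounds in qHTS concentration series for 72 h at 37 degrees C. Viability read by CellTiter-Glo luminescence; concentration-effect curves fitted after normalization and correction.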
Giardia killer: Giardia lamblia killing; Giardia lamblia trophozoite viability; activity change, % at 7.66 µM, hits read low; actives 0.15% (n = 340,000); AID 540267; in the data active means activity change below about -80%; inconclusive means between about -30% and that limit;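 further: parasites exposed to compound for two days anaerobically before the ATP read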
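Compounds were tested on trophozoites seeded at 100 cells/well and held 48 hrs at 37 deg C anaerobically. An ATP-based luminescent kit measured the remaining live cells.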
KB-3-1 cytotox: kills parental KB-3-1 adenocarcinoma cells; Potency, µM (highest dose often 46.1 µM), most hits filed as cytotoxic; actives 1.4% (n = 400,000); KB-3-1 viability, CellTiter-Glo ATP luminescence, 72 h; further: potency means the concentration at half of the fitted maximal effect; nearly all actives have a fitted effect of over 60% in size
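Cells are dispensed, compounds pinned in, plates held at 37 °C for 72 h, then CellTiter-Glo is added and luminescence read after 10 minutes. Cell line: parental KB-3-1 in phenol-red-free DMEM, 10% FBS.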
* = called active by the depositor; i = inactive; u = inconclusive; x = no result given. Hits are enriched below; roughly 5.7% of the tested compounds scored in any of these assays. Unless noted, the call rests on the fitted dose curve; in most records, active means well fitted curve in the direction sought with a large enough effect; inconclusive means small, poorly fitted or top-dose-only effect, or another doubt; inactive means no such curve, though single readings can be large; an effect the other way counts as inactive or inconclusive. Unless noted, on the % scale 0 is the no-effect control and ±100 the full control effect.

SMILES	PI4K2A block	A549 tox	Nrf2 inh	KB-V1 MDR tox	Giardia killer	KB-3-1 cytotox
Cc1csc(NC(=O)c2ccc(Cn3nc(C)c(Br)c3C)o2)n1	0	-16%	18µM*	2.6µM*	5	u
O=C(CCNc1ccc(Cc2ccncc2)cc1)c1cccc([N+](=O)[O-])c1	6	-8%	15µM*	i	-3	i
CCCCc1nc2ccccc2c(=O)n1NC(=O)c1c(O)c2ccccc2n(C)c1=O	2	-28%	u	u	-9	13µM*
COc1ccccc1C(=O)n1ccc2ccc(-c3ccc4ccn(Cc5ccccc5)c4c3)cc21	2	x	x	x	x	x
O=c1c2ccccc2ncn1CCCSc1ccccc1	-11	u	23µM*	i	6	i
CC1CCC(C(=O)NC(C(=O)N2CCc3ccccc3C2)C(C)C)CC1 (centres undefined)	4	0%	-22%	i	4	i
CC1(C)Oc2ccc(NC(=O)C3COc4ccccc4O3)cc2O1 (centres undefined)	-3	-1%	u	i	0	i
CCCCCC[C@H](CC)CN(C(=O)Oc1ccccc1)c1ccccc1	1	x	x	x	x	x
O=C(C1=C[C@H](C2CCCCC2)C[C@H](OCCCCO)O1)N1CCN(Cc2ccc3c(c2)OCO3)CC1	-8	u	18µM*	i	16	i
C=CCNc1oc(/C=C/c2ccccc2)nc1C#N	2	-11%	x	18µM*	-1	i
COc1ccccc1OCCCc1c(C)n[nH]c1C	-1	-4%	9%	16µM*	-5	i
CCOC(=O)C1CCCN(Cc2cn3c(-c4cccc(Br)c4)nnc3s2)C1 (centres undefined)	-1	-4%	-5%	i	x	i
O=C(c1ccccc1)N1CCN(C(=O)c2ccc([N+](=O)[O-])cc2)CC1	-6	0%	u	i	-8	u
O=C(c1ccc2ncsc2c1)N1CCN(c2ccccc2Cl)CC1	-4	7%	3%	u	-10	i
CCOc1ccc(N(CC(=O)N2CCN(C(=O)CN(c3ccc(OCC)cc3)S(C)(=O)=O)CC2)S(C)(=O)=O)cc1	-1	-2%	5%	i	-18	i
O=C(c1cccc(S(=O)(=O)N2CCOCC2)c1)N1CCN(C/C=C/c2ccccc2)CC1	-5	-8%	u	x	-1	x
CCN(CC)CCNc1nc2cc(OC)c(OC)cc2c2nc(-c3ccccc3)nn12	2	23%	0%	9.2µM*	19	16µM*
COc1ccc(S[C@]2(C(=O)N3CCOCC3)CC(=O)N(C(=O)C3CC3)[C@@H]2c2ccc(OC)cc2)cc1	5	x	x	x	x	x
CCCCOc1ccc(C(=O)NNC(=O)c2cnccn2)cc1OC	-5	0%	10µM*	i	12	u
CN(C)S(=O)(=O)c1cccc(CSCc2cccc(S(=O)(=O)N(C)C)c2)c1	-4	6%	6.5µM*	u	-12	u
Clc1ccccc1Cn1c(/C=C/c2ccco2)nc2ccccc21	-9	7%	1%	13µM*	-8	u
CC1CC2C3CCC4=CC(=O)C=CC4(C)C3(F)C(O)CC2(C)C1(O)C(=O)CO (centres undefined)	1	-12%	u	i	-25	i
CCCc1nn2c(=O)cc(COC(=O)c3cccc(NC(=O)c4ccc(OCC)cc4)c3)nc2s1	1	-2%	x	x	x	x
CN(c1ccc(OCC(=O)NCCc2ccccc2)cc1)S(=O)(=O)c1ccc(Cl)cc1	-3	9%	19%	i	-22	i
COC(=O)c1ccc(C)c(NS(=O)(=O)c2ccc(OC)cc2)c1	-4	-14%	u	1µM*	10	0.73µM*
SMILES	PI4K2A block	A549 tox	Nrf2 inh	KB-V1 MDR tox	Giardia killer	KB-3-1 cytotox
CCOC(=O)c1ccc(-c2ccc(/C=C(\C#N)C(=O)Nc3c(C)cccc3Cl)o2)cc1	-5	-3%	u	i	x	i
CC(=O)Nc1ccc(-c2nnc(SCC(=O)c3ccc4c(c3)Cc3ccccc3-4)n2C)cc1	23	-1%	x	i	-8	i
CCOC(=O)/C(=C/c1c(C)n(C)c2ccc([N+](=O)[O-])cc12)C(C)=O	-8	-1%	-9%	u	13	23µM*
C#CCNC(=O)C[C@@H]1C(=O)N(Cc2ccc(OC)cc2)/C2=C/CCCCC[C@@]21C(=O)OCC	-4	x	x	x	x	x
CCOc1ccc2[nH]c(=O)c(CN(Cc3ccccc3OC)C(=O)c3ccccc3)cc2c1	3	-16%	x	4.6µM*	-3	5.2µM*
COc1cccc(CNCCSc2nnnn2C)c1OCc1ccc(F)cc1	2	-2%	-27%	i	x	i
Cc1ccc(NC(=S)NNC(=O)CSc2nnc(SCc3cccc4ccccc34)s2)cc1	-3	x	x	x	x	x
Cc1cc(C)cc(NC(=O)c2ccc(S(=O)(=O)NCc3cccnc3)cc2)c1	0	1%	-16%	i	-17	i
CC(C)CN(CC(C)C)C(=O)Cc1coc2ccc3ccccc3c12	4	4%	-24%	23µM*	-3	u
CC[C@]1(O)CC2CN(CCc3c([nH]c4ccccc34)[C@@](C(=O)OC)(c3cc4c(cc3OC)N(C)[C@H]3[C@@](O)(C(=O)OC)[C@H](OC(C)=O)[C@]5(CC)C=CCN6CC[C@]43[C@@H]65)C2)C1 (some centres undefined)	x	x	x	u	x	0.023µM*
C=C(C)Cn1c(N2CCN(c3ccc(OC)cc3)CC2)nc2c1c(=O)n(C)c(=O)n2C	-3	-23%	23µM*	u	17	u
CCCCc1ccc2nc(NC(=O)c3cccs3)sc2c1	-4	x	x	x	x	x
CCOc1ccccc1-n1c(CN2CCN(C(=O)c3ccco3)CC2)nc2ccccc2c1=O	3	-22%	16µM*	u	15	i
COc1ccc(/C=C2\CN(Cc3ccccc3)C/C(=C\c3ccc(OC)c(O)c3)C2=O)cc1O	-6	u	u	i	u	5.2µM*
CCCCc1ccc(CC(=O)NO)cc1	x	x	x	i	x	i
CCCC1CCC2(CCCN2CCOC(=O)Nc2ccc(OC)cc2)CC1 (centres undefined)	3	x	x	x	x	x
Cc1ccc(-n2nnnc2CNC(=O)c2ccc([N+](=O)[O-])o2)cc1C	0	-2%	-16%	i	u	15µM*
CC(=O)Nc1ccc(-c2csc(N/N=C(/C)c3ccccc3)n2)cc1	-4	-4%	9%	i	u	i
O=C1CC(c2ccc(F)cc2)Sc2ccccc2N1 (centres undefined)	2	0%	u	i	-6	i
O=C(CN1CCN(S(=O)(=O)c2ccc(F)c(Cl)c2)CC1)N1CCc2ccccc2C1	6	-6%	-15%	9.2µM*	12	i

Bioassay records as filed in PubChem BioAssay.
